# Laboratory results reported in PubChem BioAssay AID2284418 (EPA ToxCast).
# Records with an inconclusive call do not appear. Activity calls are given as the source filed them. How the source made its calls: active means hit-call score of the fitted dose curve at least 0.9, where 1 is the maximum; inconclusive means response in the unintended direction; inactive means score below 0.9.
# Tested on: SRY-box transcription factor 17 (SOX17) Protein Expression, Deisenroth Lab, SOX17 (gene 64321)
# Test: CCTE_Deisenroth_DEVTOX-GLR_Meso_SOX17: CCTE's DevTox GLR-Meso Assay Evaluation of SRY-box transcription factor 17 (SOX17) Protein Expression, Deisenroth Lab
# Protocol: CCTE_Deisenroth_DEVTOX-GLR_Meso assay is a cell-based, multiplex-readout assay that uses RUES2-GLR, a human pluripotent cell line, with measurements taken at 48 hours after chemical dosing in a 384-well microplateCCTE_Deisenroth_DEVTOX-GLR_Meso_SOX17 is 1 of 4 assay components calculated from the CCTE_Deisenroth_DEVTOX-GLR_Meso assay and it measures an the percentage of cells in an endoderm state. Using a type of inducible fluorescent protein reporter, gain-of-signal activity can be used to understand changes in gene expression with fluorescent microscopy. The percentage of SOX17+ cells are determined by calculating the number of SOX17+ cells divided by cell count. To generalize the intended target to other relatable targets, this assay component is annotated to the transcription factor intended target family, where the subfamily is SRY-related HMG-box.Data from the assay component CCTE_Deisenroth_DEVTOX-GLR_Meso_SOX17 was analyzed as 1 assay endpoint. The endpoint is the percent SOX17+ cell population minus the 0.2% DMSO control in the CCTE_Deisenroth_DEVTOX-GLR_Meso assay. This assay endpoint can be referred to as a secondary readout since this assay has produced multiple assay endpoints where this one serves as a measure of endoderm differentiation.
# All assay protocols are aligned to the DevTox GLR-Endo assay workflow. Cells are seeded into 384-well microplates for 24 hours prior to initiating differentiation in defined media for a total duration of 48 hours. A total of two chemical exposures are administered in 24-hour intervals during the 48-hour differentiation period. At the assay termination point, cells are fixed and stained with a fluorescent dye demarcating the nucleus. High-content imaging is used to acquire brightfield and fluorescent channel images across 5 fields per well. Cell identification and mean biomarker fluorescence intensities are calculated with image analysis software to determine the total cell counts for viability assessment and the biomarker expression frequency for each lineage-dependent assay. A typical experimental design tests a 10-point concentration series (1 nM - 200 uM) for 28 compounds in single technical replicate. Assay plate controls include non-differentiated pluripotent cells (baseline control), lineage-specific differentiated cells (differentiation control), and DMSO solvent exposed differentiated cells (solvent control). Experiments typically comprise a minimum of four experimental replicates (n=4).
SMILES,AC50,outcome
O=c1[nH]cc(F)c(=O)[nH]1,22.6 µM (active),
Nc1nc2ncc(CNc3ccc(C(=O)N[C@@H](CCC(=O)O)C(=O)O)cc3)nc2c(=O)[nH]1,,inactive
CS(=O)(=O)OCCCCOS(C)(=O)=O,107 µM (active),
O=C1CCC(N2C(=O)c3ccccc3C2=O)C(=O)N1 (centres undefined),,inactive
CCCC(CCC)C(=O)O,,inactive
O=C1NC(=O)C(c2ccccc2)(c2ccccc2)N1,146 µM (active),
CC1=C(/C=C/C(C)=C/C=C/C(C)=C\C(=O)O)C(C)(C)CCC1,30.2 µM (active),
CN(Cc1cnc2nc(N)nc(N)c2n1)c1ccc(C(=O)N[C@@H](CCC(=O)O)C(=O)O)cc1,0.0944 µM (active),
CC(C)(c1ccc(O)cc1)c1ccc(O)cc1,142 µM (active),
O=C1NS(=O)(=O)c2ccccc21,,inactive
Nc1cccc2c1C(=O)N(C1CCC(=O)NC1=O)C2=O (centres undefined),,inactive
CC1=C(/C=C/C(C)=C/C=C/C(C)=C/C(=O)O)C(C)(C)CCC1,22 µM (active),
CC/C(=C(/CC)c1ccc(O)cc1)c1ccc(O)cc1,6.47 µM (active),
CCN(CC)CCNC(=O)c1c(C)[nH]c(/C=C2\C(=O)Nc3ccc(F)cc32)c1C,0.8 µM (active),
